The text below walks through data of publication PMC8384837, “Expanding the binding specificity for RNA recognition by a PUF domain”.

This assay concerns the target PUM1 PUF domain R3-LFS (Homo sapiens, UniProt Q14671 828-1176, C935L;R936F;Q939S). The assay can be described thus: yeast three-hybrid, YBZ-1, SC-Leu-His + 0.5 mM 3-AT, 4 days. To be noted: tags: N-Gal4 AD-HA kept; label: inside an RPR1-promoter hybrid RNA with tandem MS2 sites; ssRNA. The procedure, abridged:
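A centromeric plasmid in strain YBZ-1 co-expressed Pumilio-1 PUF domain libraries, randomized at the three base-contacting residues of each repeat, with matching RNA elements; the strain carries a LexA–MS2 coat fusion and a HIS3 reporter. After four days on SC-Leu (input) or SC-Leu-His + 0.5 mM 3-AT (selection), the repeat regions were PCR-amplified and Illumina-sequenced. The interaction score is the log change in variant frequency from input to selection, using log2 and a pseudocount of 1 where absent.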
“GGCUAGAACUAGUGGAUCCCCCGGCGCCCGGCGGCUCGAGCCCGGGUAAGUGUAAGUAGUCUGCAUGCCGCCGGGCGCCAUGCCUGCAGGUCGACUCUAGAAAACAUG”: the binding signal is 6.56 log2 enrichment (interaction score).

For the sequence “GGCUAGAACUAGUGGAUCCCCCGGCGCCCGGCGGCUCGAGCCCGGGUAAGUGUAAAUAGUCUGCAUGCCGCCGGGCGCCAUGCCUGCAGGUCGACUCUAGAAAACAUG”, the binding signal is 3.98 log2 enrichment (interaction score).

For “GGCUAGAACUAGUGGAUCCCCCGGCGCCCGGCGGCUCGAGCCCGGGUAAGUGUAAUUAGUCUGCAUGCCGCCGGGCGCCAUGCCUGCAGGUCGACUCUAGAAAACAUG”, the binding signal is 4.38 log2 enrichment (interaction score).
